# Source: publication PMC8384837, “Expanding the binding specificity for RNA recognition by a PUF domain”
# Positions count from the first letter of the chain named.
# Legend:
# Experiment in all cases: yeast three-hybrid, YBZ-1, SC-Leu-His + 0.5 mM 3-AT, 4 days
# Details in all cases: tags: N-Gal4 AD-HA kept; label: inside an RPR1-promoter hybrid RNA with tandem MS2 sites; ssRNA
# [1] = target: PUM1 PUF domain R4-WGG (Homo sapiens, UniProt Q14671 828-1176, N971W;H972G;Q975G)
# In short: (§1)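 Pumilio-1 PUF domain libraries, randomized (NNK) at the three base-contacting residues of each repeat, were co-expressed with matching RNA elements from a centromeric plasmid in strain YBZ-1 (LexA–MS2 coat fusion, HIS3 reporter). Transformants were plated on SC-Leu (input) and SC-Leu-His + 0.5 mM 3-AT (selection) for four days, and repeat regions were PCR-amplified and Illumina-sequenced. The interaction score is the log2 change in variant frequency from input to selection, with pseudocount 1 where absent.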
# [2] = target: PUM1 PUF domain R4-DHA (Homo sapiens, UniProt Q14671 828-1176, N971D;Q975A)
# In short: as §1
# [3] = target: PUM1 PUF domain R1-GCK (Homo sapiens, UniProt Q14671 828-1176, S863G;R864C;Q867K)
# In short: as §1
# [4] = target: PUM1 PUF domain R7-RNR (Homo sapiens, UniProt Q14671 828-1176, S1079R;E1083R)
# In short: as §1
# [5] = target: PUM1 PUF domain R4-LHH (Homo sapiens, UniProt Q14671 828-1176, N971L;Q975H)
# In short: as §1
# [6] = target: PUM1 PUF domain R5-RRF (Homo sapiens, UniProt Q14671 828-1176, C1007R;Q1011F)
# In short: as §1
# [7] = target: PUM1 PUF domain R5-KYA (Homo sapiens, UniProt Q14671 828-1176, C1007K;R1008Y;Q1011A)
# In short: as §1
# [8] = target: PUM1 PUF domain R5-CNH (Homo sapiens, UniProt Q14671 828-1176, R1008N;Q1011H)
# In short: as §1
# [9] = target: PUM1 PUF domain R5-RAT (Homo sapiens, UniProt Q14671 828-1176, C1007R;R1008A;Q1011T)
# In short: as §1
# [10] = target: PUM1 PUF domain R8-RKV (Homo sapiens, UniProt Q14671 828-1176, N1122R;Y1123K;Q1126V)
# In short: as §1
# [11] = target: PUM1 PUF domain R8-LYL (Homo sapiens, UniProt Q14671 828-1176, N1122L;Q1126L)
# In short: as §1
# [12] = target: PUM1 PUF domain R8-KFL (Homo sapiens, UniProt Q14671 828-1176, N1122K;Y1123F;Q1126L)
# In short: as §1
# [13] = target: PUM1 PUF domain R5-RFW (Homo sapiens, UniProt Q14671 828-1176, C1007R;R1008F;Q1011W)
# In short: as §1
# [14] = target: T1, PUM1 PUF domain R6-SRD (Homo sapiens, UniProt Q14671 828-1176, N1043S;Y1044R;Q1047D)
# T1 sequence: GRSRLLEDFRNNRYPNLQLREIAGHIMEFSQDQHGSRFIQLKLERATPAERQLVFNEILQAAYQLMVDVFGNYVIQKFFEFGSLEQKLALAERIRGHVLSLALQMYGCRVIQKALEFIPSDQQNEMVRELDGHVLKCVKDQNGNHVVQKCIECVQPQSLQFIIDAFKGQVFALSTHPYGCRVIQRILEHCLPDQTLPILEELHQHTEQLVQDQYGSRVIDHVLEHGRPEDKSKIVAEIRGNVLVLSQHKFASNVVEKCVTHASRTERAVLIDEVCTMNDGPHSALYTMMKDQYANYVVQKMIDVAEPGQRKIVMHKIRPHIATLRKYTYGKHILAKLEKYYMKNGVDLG
# In short: as §1
# [15] = target: PUM1 PUF domain R1-SRD (Homo sapiens, UniProt Q14671 828-1176, Q867D)
# In short: as §1
# [16] = target: T2, PUM1 PUF domain R6-VWI (Homo sapiens, UniProt Q14671 828-1176, N1043V;Y1044W;Q1047I)
# T2 sequence: T1 sequence with S216V, R217W, D220I
# In short: as §1
# [17] = target: T3, PUM1 PUF domain R6-RYK (Homo sapiens, UniProt Q14671 828-1176, N1043R;Q1047K)
# T3 sequence: T1 sequence with S216R, R217Y, D220K
# In short: as §1
# [18] = target: PUM1 PUF domain R3-THE (Homo sapiens, UniProt Q14671 828-1176, C935T;R936H;Q939E)
# In short: as §1
# [19] = target: T4, PUM1 PUF domain R6-GWI (Homo sapiens, UniProt Q14671 828-1176, N1043G;Y1044W;Q1047I)
# T4 sequence: T1 sequence with S216G, R217W, D220I
# In short: as §1
# [20] = target: PUM1 PUF domain R4-CRA (Homo sapiens, UniProt Q14671 828-1176, N971C;H972R;Q975A)
# In short: as §1
# PUM1 PUF domain R4-WGG, sequence (Q14671 828-1176 N971W/H972G/Q975G): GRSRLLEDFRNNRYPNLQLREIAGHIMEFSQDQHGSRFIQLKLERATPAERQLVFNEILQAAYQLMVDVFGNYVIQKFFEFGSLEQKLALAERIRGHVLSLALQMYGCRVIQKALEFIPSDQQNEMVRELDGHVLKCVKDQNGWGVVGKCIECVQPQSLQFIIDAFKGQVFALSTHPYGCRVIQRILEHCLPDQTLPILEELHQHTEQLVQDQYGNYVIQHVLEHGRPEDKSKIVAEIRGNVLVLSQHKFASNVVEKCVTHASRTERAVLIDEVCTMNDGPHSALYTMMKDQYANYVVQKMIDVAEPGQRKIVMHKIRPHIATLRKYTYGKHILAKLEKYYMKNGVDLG
sequence,measurement,setting,value
GGCUAGAACUAGUGGAUCCCCCGGCGCCCGGCGGCUCGAGCCCGGGUAAGUGUACAUAGUCUGCAUGCCGCCGGGCGCCAUGCCUGCAGGUCGACUCUAGAAAACAUG,binding signal,[1],3.3 log2 enrichment (interaction score)
same,binding signal,[2],5.96 log2 enrichment (interaction score)
GGCUAGAACUAGUGGAUCCCCCGGCGCCCGGCGGCUCGAGCCCGGGUAAGUGUAAAUCGUCUGCAUGCCGCCGGGCGCCAUGCCUGCAGGUCGACUCUAGAAAACAUG,binding signal,[3],2.79 log2 enrichment (interaction score)
GGCUAGAACUAGUGGAUCCCCCGGCGCCCGGCGGCUCGAGCCCGGGUAAGUCUAAAUAGUCUGCAUGCCGCCGGGCGCCAUGCCUGCAGGUCGACUCUAGAAAACAUG,binding signal,[4],4.72 log2 enrichment (interaction score)
GGCUAGAACUAGUGGAUCCCCCGGCGCCCGGCGGCUCGAGCCCGGGUAAGUGUAUAUAGUCUGCAUGCCGCCGGGCGCCAUGCCUGCAGGUCGACUCUAGAAAACAUG,binding signal,[1],3.71 log2 enrichment (interaction score)
same,binding signal,[5],4.06 log2 enrichment (interaction score)
GGCUAGAACUAGUGGAUCCCCCGGCGCCCGGCGGCUCGAGCCCGGGUAAGUGUUAAUAGUCUGCAUGCCGCCGGGCGCCAUGCCUGCAGGUCGACUCUAGAAAACAUG,binding signal,[6],3.3 log2 enrichment (interaction score)
same,binding signal,[7],4.12 log2 enrichment (interaction score)
same,binding signal,[8],2.78 log2 enrichment (interaction score)
same,binding signal,[9],1.36 log2 enrichment (interaction score)
GGCUAGAACUAGUGGAUCCCCCGGCGCCCGGCGGCUCGAGCCCGGGUAAGUGUAAAUUGUCUGCAUGCCGCCGGGCGCCAUGCCUGCAGGUCGACUCUAGAAAACAUG,binding signal,[3],1.58 log2 enrichment (interaction score)
GGCUAGAACUAGUGGAUCCCCCGGCGCCCGGCGGCUCGAGCCCGGGUAAGCGUAAAUAGUCUGCAUGCCGCCGGGCGCCAUGCCUGCAGGUCGACUCUAGAAAACAUG,binding signal,[10],2.31 log2 enrichment (interaction score)
same,binding signal,[11],2.29 log2 enrichment (interaction score)
same,binding signal,[12],4.76 log2 enrichment (interaction score)
GGCUAGAACUAGUGGAUCCCCCGGCGCCCGGCGGCUCGAGCCCGGGUAAGUGUAGAUAGUCUGCAUGCCGCCGGGCGCCAUGCCUGCAGGUCGACUCUAGAAAACAUG,binding signal,[1],1.6 log2 enrichment (interaction score)
GGCUAGAACUAGUGGAUCCCCCGGCGCCCGGCGGCUCGAGCCCGGGUAAGUGUGAAUAGUCUGCAUGCCGCCGGGCGCCAUGCCUGCAGGUCGACUCUAGAAAACAUG,binding signal,[13],2.92 log2 enrichment (interaction score)
same,binding signal,[7],0.9 log2 enrichment (interaction score)
GGCUAGAACUAGUGGAUCCCCCGGCGCCCGGCGGCUCGAGCCCGGGUAAGUGGAAAUAGUCUGCAUGCCGCCGGGCGCCAUGCCUGCAGGUCGACUCUAGAAAACAUG,binding signal,[14],4.81 log2 enrichment (interaction score)
GGCUAGAACUAGUGGAUCCCCCGGCGCCCGGCGGCUCGAGCCCGGGUAAGUGUAAAUGGUCUGCAUGCCGCCGGGCGCCAUGCCUGCAGGUCGACUCUAGAAAACAUG,binding signal,[15],3.35 log2 enrichment (interaction score)
GGCUAGAACUAGUGGAUCCCCCGGCGCCCGGCGGCUCGAGCCCGGGUAAGUGAAAAUAGUCUGCAUGCCGCCGGGCGCCAUGCCUGCAGGUCGACUCUAGAAAACAUG,binding signal,[16],5.74 log2 enrichment (interaction score)
GGCUAGAACUAGUGGAUCCCCCGGCGCCCGGCGGCUCGAGCCCGGGUAAGUGUCAAUAGUCUGCAUGCCGCCGGGCGCCAUGCCUGCAGGUCGACUCUAGAAAACAUG,binding signal,[6],3.03 log2 enrichment (interaction score)
same,binding signal,[13],3.42 log2 enrichment (interaction score)
same,binding signal,[7],3.04 log2 enrichment (interaction score)
same,binding signal,[9],3.06 log2 enrichment (interaction score)
GGCUAGAACUAGUGGAUCCCCCGGCGCCCGGCGGCUCGAGCCCGGGUAAGUGUAAAUAGUCUGCAUGCCGCCGGGCGCCAUGCCUGCAGGUCGACUCUAGAAAACAUG,binding signal,[11],0.84 log2 enrichment (interaction score)
same,binding signal,[1],2.44 log2 enrichment (interaction score)
same,binding signal,[13],1.35 log2 enrichment (interaction score)
same,binding signal,[17],3.06 log2 enrichment (interaction score)
same,binding signal,[7],3.48 log2 enrichment (interaction score)
same,binding signal,[18],2.11 log2 enrichment (interaction score)
same,binding signal,[19],2.34 log2 enrichment (interaction score)
same,binding signal,[20],3.82 log2 enrichment (interaction score)
GGCUAGAACUAGUGGAUCCCCCGGCGCCCGGCGGCUCGAGCCCGGGUAAGUUUAAAUAGUCUGCAUGCCGCCGGGCGCCAUGCCUGCAGGUCGACUCUAGAAAACAUG,binding signal,[4],5.92 log2 enrichment (interaction score)
